An excerpt weighted towards active compounds, which were near 7.9% of everything screened.
HT1080NT lethal – kills 2HG-producing HT-1080-NT fibrosarcoma cells. HT-1080-NT fibrosarcoma viability, CellTiter-Glo ATP luminescence, 48 h. Potency, µM (top dose mostly 46.1 µM), hits mostly cytotoxic. actives 1.6% (n = 360,000). AID 686970;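 also: NT is the 2HG producing partner of a matched IDH1 knockdown line; nearly all actives have a fitted effect of over 55% in size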
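750 cells/well, RPMI + 5% FBS; 2 h settle, compound pin-transfer, 48 h at 37 degrees C. CellTiter-Glo 10 min RT, luminescence. Normalized to DMSO and media-only wells.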
KB-3-1 tox – KB-3-1 parental cell cytotoxicity | actives 1.4% (n = 400,000) | KB-3-1 viability, CellTiter-Glo ATP luminescence, 72 h | Potency, µM (series often up to 46.1 µM), usual class: cytotoxic; also: nearly all actives have a fitted effect of over 60% in size
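Using CellTiter-Glo luminescence, growth of non-resistant KB-3-1 adenocarcinoma cells is assessed 72 h after pin-tool compound addition at 37 °C. Normalized responses across the concentration series yield fitted curves.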
KB-V1 MDR tox – KB-V1 MDR subline cytotoxicity. AID 1347076. Potency, µM (top dose mostly 46.1 µM), actives largely listed as cytotoxic. KB-V1 MDR cells viability, CellTiter-Glo, 72 h. actives 3.4% (n = 400,000); also: nearly all actives have a fitted effect of over 60% in size
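Cytotoxicity via CellTiter-Glo luminescence after 72 h compound exposure at 37 degrees C. Cells: drug-selected KB-V1 line, DMEM phenol-red free plus 10% FBS. Compounds tested at multiple concentrations; normalized data fitted to concentration-effect curves.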
SW480 rerep – induces DNA re-replication in SW480 colon adenocarcinoma cells; Potency, µM (highest dose often 46.1 µM), usual class: activators; SW480 DNA re-replication, Hoechst DNA content imaging, 48 h; actives 1.8% (n = 340,000); also: nearly all actives have a fitted effect of over 55% in size
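Quantitative HTS format with DMSO vehicle controls; 48 hr drug incubation at 37 C, then 40 min Hoechst staining and scanning imager measurement at 405 nm excitation.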
MCF10A rereplic – inducers of DNA re-replication in MCF 10A breast cells; MCF 10A DNA re-replication, Hoechst nuclear intensity, 48 h; Potency, µM (highest dose often 46.1 µM), hits mostly activators; actives 2.9% (n = 350,000); also: nearly all actives have a fitted effect of over 50% in size
HT1080 IDH1KD tx – HT-1080 IDH1 knockdown cell toxicity (counter line) | actives 2% (n = 360,000) | HT-1080 IDH1 knockdown viability, ATP luminescence, 48 h | Potency, µM (series often up to 46.1 µM), usual class: cytotoxic | AID 686971
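Assay cells: HT-1080 with IDH1 knockdown, 750 per well, RPMI/5% FBS. Exposure: 48 h at 37 °C following 2 h pre-incubation. Read: CellTiter-Glo luminescence; fitted concentration-response, curve class assigned.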
Large screens that a line does not name were inactive. Calls follow the shape of the dose curve; as a rule, active = well fitted curve in the direction sought with a large enough effect; inconclusive = small, poorly fitted or top-dose-only effect, or another doubt; inactive = no such curve, though single readings can be large; an effect the other way counts as inactive or inconclusive.

Cc1cc(N2CCN(c3cccc(C(F)(F)F)c3)CC2)n2ncnc2n1	KB-3-1 tox inconclusive
O=C(CS(=O)(=O)c1nc(-c2ccc(Cl)cc2)cn1-c1ccccc1)Nc1cccc(Cl)c1	KB-3-1 tox 16µM, KB-V1 MDR tox 16µM (no result: HT1080NT lethal, SW480 rerep, MCF10A rereplic, HT1080 IDH1KD tx)
O=C(Nc1ccc(NC(=O)c2cccc([N+](=O)[O-])c2)cc1)c1cccc([N+](=O)[O-])c1	none
CCCCn1c(SCc2nc(N)nc(N3CCCCC3)n2)nc2c1c(=O)n(C)c(=O)n2C	KB-V1 MDR tox 8.2µM, SW480 rerep inconclusive
O=C(Nc1ccc(-c2nc3cccnc3s2)cc1)c1ccc(Br)o1	none
O=C(O)/C=C/C(=O)NC1CCC(CC2CCC(NC(=O)/C=C/C(=O)O)CC2)CC1 (stereo not given)	MCF10A rereplic inconclusive
Cc1cc(NC(=O)CSc2nc(-c3cccs3)cc(C(F)(F)F)n2)no1	HT1080NT lethal 0.79µM, KB-3-1 tox 1.6µM, KB-V1 MDR tox 1µM, HT1080 IDH1KD tx 0.5µM
O=C(NCCc1ccccc1)C1CCN(c2nc3ccccc3o2)CC1	none
COc1ccc(N2CC(C(=O)Nc3nccs3)CC2=O)cc1 (stereo not given)	none
COCCN1C=C(C(=O)OC)C(c2cc(Br)c(OC)c(OC)c2)C(C(=O)OC)=C1	MCF10A rereplic inconclusive
C/C(Cl)=C\Cn1c(O)c(N=NC(N)=S)c2ccccc21	KB-3-1 tox inconclusive, KB-V1 MDR tox 9.2µM, SW480 rerep inconclusive
Cc1nn(C)c(C)c1CNC(=O)/C=C/c1ccccc1F	KB-V1 MDR tox 18µM
O=C(COC(=O)C1CCCCC1)Nc1ccccc1OC(F)F	SW480 rerep inconclusive, MCF10A rereplic inconclusive
Cc1nc(SCC(=O)NCC(F)(F)F)c2c(-c3cccs3)csc2n1	MCF10A rereplic inconclusive
Cc1cccc(CSc2cccc3cccnc23)c1	HT1080NT lethal inconclusive, KB-3-1 tox inconclusive, KB-V1 MDR tox inconclusive, SW480 rerep 6.51µM, MCF10A rereplic inconclusive, HT1080 IDH1KD tx inconclusive
CCCNC(=O)c1onc(CSc2ccc(F)c(F)c2)c1C(=O)NCCC	none
O=C(COC(=O)c1cc([N+](=O)[O-])ccc1N1CCOCC1)Nc1ccc(Cl)cn1	KB-3-1 tox inconclusive, KB-V1 MDR tox 13µM, SW480 rerep inconclusive, MCF10A rereplic inconclusive
Cn1cnnc1SCC(=O)Nc1ccc(Br)cc1F	none
Cc1cs/c(=N\N=C\c2ccccc2)n1Cc1ccco1	KB-3-1 tox inconclusive, KB-V1 MDR tox 16µM, MCF10A rereplic inconclusive
N#Cc1c(N)nc(SCc2ccccn2)c(C#N)c1-c1cccs1	KB-3-1 tox inconclusive, KB-V1 MDR tox 2.9µM, HT1080 IDH1KD tx inconclusive
COc1ccc([C@H]2CC(=O)C=C(c3cccc(F)c3OC)C2)cc1	KB-V1 MDR tox inconclusive, SW480 rerep inconclusive, MCF10A rereplic inconclusive
Cc1ccc(S(=O)(=O)N(C)C)cc1NC(=O)c1sccc1Cl	none
COc1ccc(NC(=O)C2(C)Cc3c(-c4cccc(C(F)(F)F)c4)ccnc3O2)cc1OC (stereo not given)	HT1080NT lethal 21µM, KB-3-1 tox inconclusive, HT1080 IDH1KD tx 15µM (no result: SW480 rerep, MCF10A rereplic)
O=C(NCC1CCCO1)C(c1cccs1)N(Cc1ccccc1Cl)C(=O)c1ccc(-c2ccccc2)[nH]1 (stereo not given)	KB-V1 MDR tox 4.1µM, SW480 rerep inconclusive, MCF10A rereplic inconclusive, HT1080 IDH1KD tx inconclusive
O=C(CN(Cc1ccccc1)S(=O)(=O)c1ccc(F)cc1)NCCC1=CCCCC1	KB-V1 MDR tox inconclusive
CC(C)[C@H](NS(=O)(=O)c1cccc(Cl)c1)C(=O)OCC(=O)N1CCN(c2ccccc2)CC1	KB-V1 MDR tox 7.3µM
O=C(NCc1nnc(SCc2ccc(F)cc2)n1-c1ccccc1)C12CC3CC(CC(C3)C1)C2	KB-3-1 tox inconclusive, KB-V1 MDR tox 13µM, MCF10A rereplic inconclusive
CC(C)n1c(O)c(/C=C2\C=NN=C2c2ccccc2)sc1=S	HT1080NT lethal 20.6µM, KB-V1 MDR tox inconclusive, MCF10A rereplic inconclusive, HT1080 IDH1KD tx 20.6µM
COc1ccc(N=CC2CCCCC2=O)c([N+](=O)[O-])c1 (stereo not given)	KB-V1 MDR tox inconclusive
O=C(Nc1ccccc1C(=O)N1CCCC1)c1cccc(S(=O)(=O)N2CCCCCC2)c1	none
